# mHTT-CaM PPI inh: mutant huntingtin-calmodulin interaction inhibitors – biochemical, AlphaScreen, primary screen. P42858. AlphaScreen His-mHTT/GST-CaM binding, luminescence. inhibition, % at 15 µM. 190,000 tested, 3.6% active. AID 1671202, 2021;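 also: 0% = both proteins with DMSO and 100% = one protein alone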
# Target sequence (P42858 whole entry, looked up, stated change not applied): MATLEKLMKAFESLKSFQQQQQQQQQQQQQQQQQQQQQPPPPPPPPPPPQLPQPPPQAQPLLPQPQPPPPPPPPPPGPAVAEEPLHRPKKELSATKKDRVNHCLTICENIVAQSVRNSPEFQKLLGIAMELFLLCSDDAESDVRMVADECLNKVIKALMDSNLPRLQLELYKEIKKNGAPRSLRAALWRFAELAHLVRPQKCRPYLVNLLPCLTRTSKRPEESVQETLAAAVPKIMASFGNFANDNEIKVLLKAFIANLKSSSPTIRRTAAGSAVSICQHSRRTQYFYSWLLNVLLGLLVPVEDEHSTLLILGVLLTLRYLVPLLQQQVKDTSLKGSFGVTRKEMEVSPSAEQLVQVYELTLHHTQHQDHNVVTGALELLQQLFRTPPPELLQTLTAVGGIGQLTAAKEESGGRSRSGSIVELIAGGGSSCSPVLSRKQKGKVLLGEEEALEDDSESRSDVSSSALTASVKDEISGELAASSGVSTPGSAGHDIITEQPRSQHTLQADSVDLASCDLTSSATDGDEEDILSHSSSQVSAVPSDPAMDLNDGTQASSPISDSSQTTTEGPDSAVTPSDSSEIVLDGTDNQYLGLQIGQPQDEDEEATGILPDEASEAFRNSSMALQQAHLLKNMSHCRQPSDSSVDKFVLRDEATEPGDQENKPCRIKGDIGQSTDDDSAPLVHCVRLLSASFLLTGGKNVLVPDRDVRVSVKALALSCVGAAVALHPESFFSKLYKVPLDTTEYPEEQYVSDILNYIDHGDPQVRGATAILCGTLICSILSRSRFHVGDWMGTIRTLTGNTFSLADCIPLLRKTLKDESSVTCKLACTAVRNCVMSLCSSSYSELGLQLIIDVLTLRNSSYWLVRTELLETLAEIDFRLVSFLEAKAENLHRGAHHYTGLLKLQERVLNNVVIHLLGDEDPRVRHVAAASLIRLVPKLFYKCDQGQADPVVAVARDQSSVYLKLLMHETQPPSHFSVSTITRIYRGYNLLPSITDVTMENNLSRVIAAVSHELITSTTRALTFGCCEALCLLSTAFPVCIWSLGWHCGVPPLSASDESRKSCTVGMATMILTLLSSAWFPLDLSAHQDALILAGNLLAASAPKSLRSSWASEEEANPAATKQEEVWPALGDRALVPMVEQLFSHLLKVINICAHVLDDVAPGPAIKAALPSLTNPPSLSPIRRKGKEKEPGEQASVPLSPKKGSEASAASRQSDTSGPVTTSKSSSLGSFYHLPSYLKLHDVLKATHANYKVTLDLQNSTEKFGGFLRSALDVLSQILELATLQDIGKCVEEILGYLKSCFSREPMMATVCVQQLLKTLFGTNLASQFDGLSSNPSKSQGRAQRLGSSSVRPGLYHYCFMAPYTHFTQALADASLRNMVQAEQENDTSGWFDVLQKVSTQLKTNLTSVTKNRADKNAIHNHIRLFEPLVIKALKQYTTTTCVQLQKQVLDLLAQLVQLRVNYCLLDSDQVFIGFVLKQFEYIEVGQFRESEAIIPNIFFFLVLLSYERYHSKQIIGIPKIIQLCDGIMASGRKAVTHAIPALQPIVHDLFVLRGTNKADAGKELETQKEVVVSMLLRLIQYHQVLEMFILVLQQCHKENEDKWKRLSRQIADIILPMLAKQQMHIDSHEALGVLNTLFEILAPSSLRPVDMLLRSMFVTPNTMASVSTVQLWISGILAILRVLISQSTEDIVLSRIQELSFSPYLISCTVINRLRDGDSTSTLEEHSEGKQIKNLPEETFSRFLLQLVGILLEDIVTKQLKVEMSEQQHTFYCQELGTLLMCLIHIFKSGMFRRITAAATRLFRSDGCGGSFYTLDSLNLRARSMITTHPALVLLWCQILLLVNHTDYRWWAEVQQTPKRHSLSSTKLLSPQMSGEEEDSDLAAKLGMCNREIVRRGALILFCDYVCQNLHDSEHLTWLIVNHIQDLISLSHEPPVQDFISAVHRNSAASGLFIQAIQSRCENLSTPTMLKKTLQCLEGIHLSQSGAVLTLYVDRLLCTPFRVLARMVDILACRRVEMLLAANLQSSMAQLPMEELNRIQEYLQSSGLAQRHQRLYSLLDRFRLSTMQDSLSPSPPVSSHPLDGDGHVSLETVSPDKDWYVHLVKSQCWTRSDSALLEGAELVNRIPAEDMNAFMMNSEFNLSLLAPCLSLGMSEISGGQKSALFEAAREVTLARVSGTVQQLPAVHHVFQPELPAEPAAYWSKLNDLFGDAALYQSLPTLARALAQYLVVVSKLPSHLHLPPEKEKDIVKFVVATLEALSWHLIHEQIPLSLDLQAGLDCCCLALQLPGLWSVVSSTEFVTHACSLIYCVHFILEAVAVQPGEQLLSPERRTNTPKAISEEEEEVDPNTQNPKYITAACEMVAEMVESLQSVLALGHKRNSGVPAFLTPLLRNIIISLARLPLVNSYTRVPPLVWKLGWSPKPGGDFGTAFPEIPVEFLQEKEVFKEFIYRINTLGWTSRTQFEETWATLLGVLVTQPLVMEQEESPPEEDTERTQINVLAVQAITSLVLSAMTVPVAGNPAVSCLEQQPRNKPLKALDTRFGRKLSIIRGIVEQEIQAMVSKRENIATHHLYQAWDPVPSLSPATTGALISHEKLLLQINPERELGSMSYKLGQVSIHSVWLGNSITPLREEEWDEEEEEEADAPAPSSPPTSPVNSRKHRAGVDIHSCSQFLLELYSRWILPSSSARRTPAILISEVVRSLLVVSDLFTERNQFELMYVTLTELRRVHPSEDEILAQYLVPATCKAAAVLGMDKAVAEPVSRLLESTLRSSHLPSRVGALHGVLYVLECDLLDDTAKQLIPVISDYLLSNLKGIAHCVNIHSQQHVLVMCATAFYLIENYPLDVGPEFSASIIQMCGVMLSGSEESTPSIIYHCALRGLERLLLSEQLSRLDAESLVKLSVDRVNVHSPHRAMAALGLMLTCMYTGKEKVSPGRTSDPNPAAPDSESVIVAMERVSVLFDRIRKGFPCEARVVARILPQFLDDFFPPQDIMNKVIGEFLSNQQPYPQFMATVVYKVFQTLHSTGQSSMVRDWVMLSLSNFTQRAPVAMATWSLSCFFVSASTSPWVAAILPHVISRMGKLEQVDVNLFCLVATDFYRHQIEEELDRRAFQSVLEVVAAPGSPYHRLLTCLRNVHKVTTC
# Pf apPOL block: Pf-apPOL inhibitors, biochemical, fluorescence; 210,000 tested, 0.25% active; Recombinant Pf-apPOL, molecular beacon fluorescence, 1.5 h; inhibition, % at 10 µM; Plasmodium falciparum apicoplast DNA polymerase (apPOL)
# * hit, by the source's call; . = no result given; ! = not confirmed by another sample. Many of the other results were omitted from the sample, so hits are more common in it than they were. Rule as the data show it: active = inhibition above about 50%; inactive = the rest.
SMILES,mHTT-CaM PPI inh,Pf apPOL block
Cc1ccc(C(=O)Nc2ccc(N(C)C)cc2)cc1Cl,3.0,-4.5
OC[C@@H]1[C@@H](c2ccc(Cl)cc2)C(c2ccccc2)=NN1c1ccccc1,86.4*,-4.6
Cc1c(-c2ccc(C3NC(C(=O)O)CS3)o2)cccc1[N+](=O)[O-] (stereo unspecified),52.0*,-2.9
CCN(Cc1ccccc1)C(=O)Cn1c(=O)n(-c2cccc(OC)c2)c(=O)c2sccc21,10.0,0.2
O=C(NCc1cccc(Cl)c1)C1CCN(c2cncnc2N2CCCC2)CC1,51.7*,-0.4
COc1cc(/C=C2\SC(=N)NC2=O)ccc1Oc1ccc(C(F)(F)F)cc1[N+](=O)[O-],50.0*,-3.6
COc1cccc(CNC(=O)Cn2nc3c4cccc(C)c4ncn3c2=O)c1OC,-9.5,-1.3
O=S(=O)(NCC1(CO)CC1)c1ccc(C(F)(F)F)cc1,-5.4,-3.8
CN1CCCN(Cc2ccccc2[N+](=O)[O-])CC1,-11.1,-5.5
O=C(c1csc(CN2CCN(c3ccc(F)cc3)CC2)n1)N1CCOCC1,4.2,0.6
COc1ccc(CN2CCCC2c2cc(C(C)C)no2)c(O)c1 (stereo unspecified),2.1,-3.0
COc1ccc(OC)c(NC(=O)c2cc3c(n2C)CCN(Cc2ccc(C)cc2)C3)c1,78.3*,-4.8
COc1cc(OC)c2ccc(=O)oc2c1C(CC(=O)N1CCCCC1)c1ccc2c(c1)OCO2 (stereo unspecified),36.8,-5.5
CC(C)CN(C)C(=O)c1ccc(-c2ccc3c(c2)OCO3)s1,-6.7,-8.1
O=C(CSc1ccc(Cl)cc1)N1CCN(c2ccccc2F)CC1,-18.7,0.1
CCOc1cc(/C=C2/C(=O)N(c3ccccc3)N=C2C)ccc1O,43.0,8.1
Cc1noc(C2CN(C(=O)NC3CCCC3)CC23CCOCC3)n1 (stereo unspecified),-0.4,-3.5
Nc1ccc2nc(-c3ccc(N)c(Cl)c3)[nH]c2c1,66.0*,14.5
CCOC(=O)C1CCc2sc(NC(=O)C3CN(c4nc5ccccc5s4)C3)nc21 (stereo unspecified),39.8,-1.9
Cc1nnc(-c2ccc3ccn(CC(=O)NC(C)(C)C)c3c2)o1,-9.7,1.0
COc1ccc2c(c1)C1(NC(=O)c3ccccc3N1)C(=O)N2 (stereo unspecified),15.0,-6.7
CC(C)N(Cc1c[nH]c2ccccc12)C(=O)Nc1ccc(Cl)c(Cl)c1,68.0*,-16.0
O=C(Nc1ccc(F)c(F)c1)c1ccc(F)c(S(=O)(=O)NCc2ccco2)c1,0.0,-21.4
CCOc1ccccc1C(=O)N1CCC2(CC1)Nc1ccccc1-n1cccc12,16.4,-3.6
CCC12CN3CC(CC)(CN(C1)C3c1ccc(OC)c(OC)c1)C2=O (stereo unspecified),1.0,-2.0
SMILES,mHTT-CaM PPI inh,Pf apPOL block
c1ccc(C2C3=C(CCCC3)Nc3nc4ccccc4n32)cc1 (stereo unspecified),100.0*,0.3
COc1ccc(NC(=O)c2cc(I)ccc2Cl)cc1OC,11.0,-4.3
Cc1nn(C)cc1CN1CCC(C(O)c2ccccc2)CC1 (stereo unspecified),-8.8,-2.9
CCn1c(-c2cc(NC(C)=O)n[nH]2)cc2c(OC)cccc21,18.9,-2.5
COc1cccc(Nc2nc(-c3ccccc3)cs2)c1,61.8*,0.6
O=C(NCc1ccc2c(c1)OCO2)C1CCN(c2cnn(Cc3ccccc3)c(=O)c2)CC1,-2.9,-2.0
Cc1ccc(C(=O)N2CCC(C(=O)N3CCN(c4ccccc4F)CC3)CC2)cc1,6.1,57.4*
CCOc1cc(/C=C(\C#N)c2nc(-c3ccccc3)cs2)ccc1O,5.1,-2.4
O=c1[nH]c2ccc(N=Cc3cc([N+](=O)[O-])c(Cl)cc3Cl)cc2[nH]1,94.0*,0.3
CN(CC#N)C(=O)c1ccc(N2CCc3ccccc32)s1,-12.5,-5.9
O=C(Nc1ccc2c(c1)OCO2)c1sc2ccccc2c1Cl,16.0,-0.6
O=C(O)CSc1cccc2cccnc12,10.6,-1.1
Cc1cccc(Sc2nccnc2N2CCC(C(=O)N3CCOCC3)CC2)c1,-1.4,2.0
COc1ccccc1-c1nc(C2CCN(C(=O)c3ccccc3)CC2)no1,11.0,-1.1
Cc1sc2cc(C(=O)NC(C)(C)C)[nH]c2c1CN1CCOCC1,-5.8,14.4
COc1nn(C)cc1C(=O)N1CCC(C(=O)Nc2cc(C)on2)CC1,-14.6,-1.2
OCCN1CCN(C(c2cccs2)c2ccc3cccnc3c2O)CC1 (stereo unspecified),99.9*,95.5*
CN(C)S(=O)(=O)c1ccc(C(=O)Nc2ccc(C34CC5CC(CC(Cl)(C5)C3)C4)cc2)cc1,10.0,0.9
NC(=O)c1ccc(NC(=O)CN2CCN(C3c4ccccc4-c4ccccc43)CC2)cc1,59.0*,1.5
COc1ccc(CCN2CC(C(=O)N3CCN(C(C)C)CC3)CC2=O)cc1OC (stereo unspecified),0.9,4.7
CCCC1=C/C(=C\c2ccc(-c3ccccc3)o2)C(=O)O1,50.0*,-3.8
COc1cc2c(cc1OC)C(c1ccc(Cl)cc1)OC1=C2C(=O)c2ccccc21 (stereo unspecified),68.0*!,-1.0
CSc1nnc(-c2nn(C)c3c2CN(C(=O)c2cccc(F)c2)CC3)n1C,3.6,-1.2
COc1ccc(CCCC(=O)Nc2ccc(I)cc2C)cc1,-3.8,93.0*
COc1ccc2[nH]cc(CCN3CC(C(=O)Nc4cc(F)cc(F)c4)CC3=O)c2c1 (stereo unspecified),30.6,-5.0
SMILES,mHTT-CaM PPI inh,Pf apPOL block
CCOc1ccccc1C(=O)N1CCc2c(c(C(=O)NCc3ccc(F)cc3)nn2C)C1,73.3*,-7.3
CC(C)(C)c1ccc(C2C3=C(CCCC3=O)NC3=C2C(=O)c2ccccc23)cc1 (stereo unspecified),63.0*,-12.6
Cc1ccc(OC(=O)OCC(C)C)c(Br)c1,-18.0,3.9
CCCc1cc(C2CCCN2C(=O)Nc2cccc(C)c2C)no1 (stereo unspecified),7.4,-8.4
Cc1cc(C)n(CCNC(=O)CSCc2ccccc2)n1,-14.4,-8.4
CCn1cnc2ccc(-c3noc(CCc4c[nH]c5ccccc45)n3)cc21,100.3*,-3.2
COc1cc(C2=NC(=CC=Cc3ccccc3)C(=O)O2)cc(OC)c1OC,.,-10.2
Cc1noc(-c2cccc(C(F)(F)F)c2)c1C(=O)NCc1ccsc1,-9.1,-5.9
CC(C)(C)C1CC=C2C(C#N)=C(N)C(C#N)(C#N)C(c3c[nH]c4ccccc34)C2C1 (stereo unspecified),98.0*,23.8
COc1ccc(S(=O)(=O)N=C2C=CC(=O)c3ccccc32)cc1,98.0*,-1.8
O=C(NN1CCOCC1)c1cccc(Br)c1,3.0,-7.6
Cc1noc(-c2nn(C)c3c2CN(C(=O)CC(C)(C)C)CC3)n1,-5.2,-4.3
O=S(=O)(Nc1cc(Cl)cc(Cl)c1)c1ccc(Cl)cc1,-23.9,.
CC(=O)Nc1ccc(NC(=O)CCc2c[nH]c3ccccc23)cc1,10.0,-9.4
CC1CCCCN1c1nc(-c2ccccc2O)nc2ccccc12 (stereo unspecified),-7.7,3.2
O=C(Nc1ccc(F)cc1F)NC1CCCCC1,0.2,1.3
CCc1ccc(CNc2nc3ccncc3n(CC)c2=O)cc1,-1.5,-10.9
COc1cc(OC)c2c(=O)c(-c3ccc(O)cc3)coc2c1,7.9,-20.4
COc1ccc2nc(SC(=O)c3ccccc3Cl)nc(C)c2c1,99.0*,-7.3
COc1ccccc1[C@H]1C(c2cccc(C)c2)=NN(c2ccccc2)[C@@H]1CO,85.7*,-1.2
CC(=O)N1CCN(c2nc3c(s2)CC(C(=O)N2CCN(C(C)C)CC2)CC3)CC1 (stereo unspecified),5.6,-3.5

# Source: PubChem
